The values that follow come from PubChem BioAssay (NCI).

This is part of a sample that, as a whole, favours compounds with a hit. Of some 83,000 tested, about 20% had one in any assay.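 Assay: single dose, 48 h. Readout: percent growth (0 = no net growth; negative = cell death). Active: <10.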 A number with no mark means an inactive call. Calls of active or inactive are those of the source.

What all share (assay): NCI-60 one-dose screen, 48 h (100 = growth as untreated, 0 = no growth, -100 = all killed)
Conditions in all cases: 10 µM unless noted

In experiment [1] the test system is NCI-H23 lung.
Experiment [2] concerns NCI-H226 lung.
Experiment [3] has as its system NCI-H322M lung.
Experiment [4] relates to HOP-62 NSCLC.
Experiment [5] concerns NCI-H460 lung.
Experiment [6] has as its system NCI-H522 lung.
The test system of experiment [7] is A549/ATCC NSCLC.
Experiment [8] concerns COLO 205 colon.
Experiment [9] concerns DU-145 prostate.
The subject of experiment [10] is K-562 leukemia.
Experiment [11] deals with MALME-3M melanoma.
In experiment [12] the test system is MDA-MB-231 breast.
Experiment [13] deals with RXF 393 renal.
Experiment [14] has as its system SF-268 CNS.
Experiment [15] has as its system SF-295 CNS.
Experiment [16] deals with SF-539 CNS.
Experiment [17] deals with UACC-257 melanoma.
The subject of experiment [18] is M14 melanoma.
The test system of experiment [19] is HCT-15 colon.
In experiment [20] the test system is 786-0 renal.

With `CCCCCCCCCCCCNc1ncnc2[nH]ncc12`, the growth was 51.1% in [1]; 72.9% in experiment [2]; 99.3% in [3]; 93.4% in experiment [4]; 79.2% in [5]; 76.1% in experiment [6]. The growth in experiment [7] was 71.1%; in [8], 95.4%; in experiment [9], 85.9%; in [10] it was 48.7%; in experiment [11], 84.7%; in experiment [12], 68.6%. In addition, the growth was 96.4% in experiment [13]; 84% in experiment [14]; 54.8% in [15]; 77% in experiment [16]; 50.2% in [17]; 74.2% in [18]. The growth in experiment [19] is 84.9%.

In the case of `Cn1cc(-c2csc(-c3cn(C)c4ncccc34)n2)c2cccnc21`, the growth was 92.1% in experiment [1]; 107% in experiment [2]; 106% in [3]; 123% in [4]; 98.4% in experiment [5]; 87.1% in experiment [6]. In addition, the growth in experiment [7] was 89.7%; in experiment [20], 83.1%; in experiment [11], 106%; in [12], 93.7%; in [13] it was 98.4%; in [14], 106%. In addition, the growth in experiment [15] is 98.3%; in experiment [16], 99%; in experiment [17] it was 99.8%; in experiment [18], 96%; in experiment [19] it was 90.6%.

For the compound `COc1ccc(C(=O)C(C)Br)cc1OC` (stereo not given), the growth in experiment [1] was 90.7%; in experiment [2] it was 96.1%; in experiment [3] it was 99%; in experiment [4] it was 106%; in experiment [5], 103%; in [6], -10.4% (active). The growth is 95.5% in [20]; 23.3% in experiment [8]; 107% in [9]; 59.2% in experiment [10]; 97.2% in [11]; 90% in experiment [12]. In addition, the growth was 102% in experiment [13]; 90.9% in experiment [14]; 102% in experiment [15]; 92.9% in experiment [16]; 80.1% in [17]; 97.5% in experiment [18]. Further, the growth in experiment [19] is 46.4%.

On to `Cn1cc(-c2nc(-c3c[nH]c4ncccc34)cs2)c2cccnc21`, for which the growth in experiment [1] was 63.1%; in experiment [2], 70%; in [3], 64.3%; in [4] it was 68.2%; in experiment [5] it was 46.6%; in [6], 46.5%. For the same compound, the growth is 69.6% in experiment [7]; 60.6% in [20]; 84.8% in [11]; 47.6% in [12]; 54.6% in [13]; 91.5% in experiment [14]. Also, the growth in experiment [15] is 71.1%; in [16] it was 69.1%; in experiment [17] it was 105%; in experiment [18], 42.5%; in experiment [19], 43.6%.

For the compound `O=c1[nH]c(Cl)nc2c1cnn2-c1ccccc1`, the growth in experiment [1] was 81.3%; in [2] it was 92.5%; in experiment [3], 112%; in experiment [4], 91.3%; in experiment [5], 95.3%; in experiment [6] it was 97.1%. For the same compound, the growth in [7] was 113%; in experiment [8] it was 107%; in [9], 104%; in [10], 43%; in experiment [11] it was 104%; in [12] it was 92.3%. Also, the growth in experiment [13] was 111%; in [14], 93%; in [15] it was 85.2%; in experiment [16], 77.2%; in [17] it was 106%; in experiment [18] it was 84.9%. Besides, the growth in experiment [19] was 94.7%.

In the case of `O=C(CCc1nnc2sc(-c3ccc(Cl)cc3Cl)nn12)c1nc2ccccc2[nH]1`, the growth in experiment [1] was -35.1% (active); in experiment [2], -78.4% (active); in experiment [3] it was -54.7% (active); in experiment [4], -56.9% (active); in [5], -57.8% (active); in [6] it was -74.7% (active). In addition, the growth is -46.1% (active) in experiment [7]; -94.7% (active) in experiment [20]; -26.5% (active) in experiment [11]; -54.2% (active) in experiment [12]; -92.9% (active) in [13]; 15.2% in [14]. Moreover, the growth in experiment [15] is -37.4% (active); in experiment [16], -19% (active); in experiment [17] it was -69.9% (active); in experiment [18], -47.5% (active); in experiment [19] it was -31.8% (active).

Regarding `Cn1cc(-c2csc(-c3cn(C)c4ncccc34)n2)c2cc(F)cnc21`, the growth in experiment [1] is 70.5%; in [2], 94.4%; in experiment [3], 112%; in [4], 99.1%; in experiment [5] it was 84.1%; in [6], 22.2%. For the same compound, the growth in [7] was 73.6%; in experiment [20], 91%; in [11], 80.7%; in experiment [12], 62.6%; in experiment [13], 82.4%; in experiment [14], 95.4%. Further, the growth was 69.5% in experiment [15]; 101% in experiment [16]; 84.1% in [17]; 62.8% in [18]; 61% in [19].

As to `COc1ccc(-c2c3c(nn2-c2ccc(N)cc2)CCc2cnoc2-3)cc1OC`, the growth in [1] is 93.4%; in experiment [2], 95.8%; in experiment [3], 103%; in experiment [4], 104%; in [5], 101%; in experiment [6] it was 70.4%. In addition, the growth in experiment [7] was 85.2%; in experiment [20] it was 84.9%; in experiment [11], 106%; in experiment [12] it was 88.5%; in [13], 93%; in experiment [14], 90.8%. In addition, the growth is 85.4% in [15]; 94.5% in experiment [16]; 112% in experiment [17]; 97.8% in experiment [18]; 85.6% in experiment [19].

Regarding `CCC(c1ccccc1)c1noc(CCN(CC)CC)n1` (stereo not given), the growth was 99.5% in experiment [1]; 90.7% in [2]; 109% in [3]; 97.4% in experiment [4]; 103% in [5]; -8.89% (active) in [6]. In addition, the growth in experiment [20] is 108%; in experiment [8] it was 114%; in experiment [9], 100%; in experiment [10], 65.1%; in experiment [11], 93.8%; in experiment [12] it was 106%. The growth is 33.3% in experiment [13]; 103% in experiment [14]; 108% in [15]; 101% in experiment [16]; 96.7% in [18]; 108% in [19].
